D3 ag: agonists of human D3 dopamine receptor. P35462. 0.58% of 410,000 active. AID 652048. D3R DiscoveRx beta-arrestin cells, luminescence, 90 min. max activation, %; in the data active means max activation above about 30%; further: 0% is about no effect
Target sequence (P35462 whole entry, looked up): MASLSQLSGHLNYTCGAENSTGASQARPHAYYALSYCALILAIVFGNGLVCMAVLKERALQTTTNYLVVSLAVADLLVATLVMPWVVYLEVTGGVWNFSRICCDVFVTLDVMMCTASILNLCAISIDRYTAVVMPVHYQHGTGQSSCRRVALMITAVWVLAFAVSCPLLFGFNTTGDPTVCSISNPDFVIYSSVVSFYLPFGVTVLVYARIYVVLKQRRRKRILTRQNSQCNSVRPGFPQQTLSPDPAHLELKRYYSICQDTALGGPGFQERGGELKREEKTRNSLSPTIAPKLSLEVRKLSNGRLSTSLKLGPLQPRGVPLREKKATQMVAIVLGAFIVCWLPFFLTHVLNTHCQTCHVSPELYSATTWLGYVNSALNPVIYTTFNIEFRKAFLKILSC
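Agonist-mode cell screen: cells plated at 1500/well and incubated overnight at 37 °C, then exposed to library compounds for 90 min at 37 °C. Detection reagent was added for 30–60 min at room temperature, and luminescence was read.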
DT40 TDP1 no CPT: qHTS for Inhibitors of human tyrosyl-DNA phosphodiesterase 1 (TDP1): qHTS in cells in absence of CPT | DT40 Tdp1-/- hTDP1 cells, no CPT, ATP luminescence, 48 h | 15% of 420,000 active | Potency, µM (doses to about 46.2 µM), inactives show top-dose activity change, negative = growth inhibition, actives largely listed as inhibitors; further: potency means the concentration at half of the fitted maximal effect; on the % scale 0 is the no-effect control and ±100 the full control effect; nearly all actives have a fitted effect of over 55% in size
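Camptothecin absent (DMSO only). Human TDP1-complemented DT40 knockout cells, 400 cells/well, 37 °C for minimum 48 hr; ATP measured via CellTiter-Glo, 30 min dark incubation, luminescence.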
DRD3 antagonist: antagonists of human D3 dopamine receptor | P35462 | D3R cells, DiscoveRx beta-arrestin luminescence, antagonist mode; hits give low values | max response, negative = inhibition, % | 2.5% of 360,000 active | AID 652054; in the data active means max response below about -50%; inconclusive means no clear call, values can overlap the other calls; further: on the % scale 0 is the no-effect control and ±100 the full control effect
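Cells plated overnight at 1500 cells/well, then exposed to library compounds with dopamine controls for 90 minutes at 37 degrees C. DiscoveRx reagent added for 30–60 minutes at room temperature; luminescence read, quantitative HTS format.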
IL1B secr inh: inhibitors of inflammasome signaling (IL-1 beta secretion); 4.7% of 360,000 active; THP-1 LPS/ATP IL-1B secretion, AlphaLISA, 16 h; hits give low values; activity change, % at 57.5 µM; AID 743279; in the data active means activity change below about -50%; inconclusive means mostly about -30% to -49%; further: on the % scale 0 is the no-effect control and ±100 the full control effect
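Secreted IL-1B measured by AlphaLISA bead assay after 16 h compound exposure of THP-1 cells; compounds (final up to 57.5 uM) added 1 h before LPS (250 ng/mL) and ATP (1.25 mM) stimulation; lower signal means less secretion.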
TDP1 cell CPT: growth inhibition of DT40 Tdp1-/-;hTDP1 cells with camptothecin (screen for TDP1 inhibitors) | chicken DT40 Tdp1-/-;hTDP1 cells + 20 nM CPT, ATP luminescence, 48 h | Potency, µM (top dose mostly 46.2 µM), for the others: top-dose activity change, negative = growth inhibition, most hits filed as inhibitors | 12% of 420,000 active | AID 686979; further: potency means the concentration at half of the fitted maximal effect; on the % scale 0 is the no-effect control and ±100 the full control effect; nearly all actives have a fitted effect of over 55% in size
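Cell growth measured by CellTiter-Glo luminescence after a minimum 48 h, 37 C compound exposure with 20 nM CPT in Tdp1-knockout DT40 cells stably expressing hTDP1, seeded 400/well; qHTS titration format.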
ClpP mod: qHTS Assay for Activators of ClpP; purified B. subtilis ClpP, FRET peptide cleavage, 20 min; Potency, µM (series often up to 57.5 µM), for inactives: at the highest dose activity change, negative = active; 1.9% of 340,000 active; ATP-dependent Clp protease proteolytic subunit (Bacillus subtilis (strain 168)), P80244; active means well fitted falling curve with a large enough effect; inconclusive means small, poorly fitted or top-dose-only effect; inactive means no such curve, though single readings can be large or run the other way; further: potency means the concentration at half of the fitted maximal effect; the source files actives as falling curves though it sought activators and does not explain the sign; nearly all actives have a fitted effect of over 65% in size
Target sequence (P80244 whole entry, looked up): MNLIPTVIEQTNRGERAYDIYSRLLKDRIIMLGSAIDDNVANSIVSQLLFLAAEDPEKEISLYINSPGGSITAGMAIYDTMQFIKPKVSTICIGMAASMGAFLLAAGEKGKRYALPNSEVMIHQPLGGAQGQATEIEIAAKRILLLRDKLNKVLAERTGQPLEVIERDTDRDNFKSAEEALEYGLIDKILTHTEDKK
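Buffer: 100 mM Tris/HCl pH8, 100 mM KCl, 0.05% low protease BSA, 2.5% glycerol, 0.01% Tween-20. ClpP 10 microg/mL final; 20 min RT; delta FRET normalized to ADEP and DMSO controls.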
Starred values were filed as active, the others as inactive; ? = inconclusive; nt = no result given. A selection: hits, their analogues and other compounds. The true share with any hit is near 21%. Unless noted, the call rests on the fitted dose curve; in most records, active means well fitted inhibition curve with a large enough effect; inconclusive means small, poorly fitted or top-dose-only effect; inactive means flat fitted curve, though single readings scatter.

SMILES	D3 ag	DT40 TDP1 no CPT	DRD3 antagonist	IL1B secr inh	TDP1 cell CPT	ClpP mod
COc1ccc(/C=N/NC(=O)c2cccc([N+](=O)[O-])c2)cc1OC	-6	9%	-21	-8	-10%	-2%
CCOC(=O)c1c(C)n(-c2ccc(F)cc2)c2ccc(O)cc12	-3	-2%	-17	7	4%	-2%
COc1ccc(Oc2ccc(/C=C/C(=O)c3cccc(OC)c3)cc2[N+](=O)[O-])cc1	-21	7.3µM*	-56*	-4	7.3µM*	1%
O=C(O)CC/C(=N\NC(=O)CNC(=O)c1ccc(F)cc1)c1ccccc1	-15	5%	-1	0	2%	0%
CN1CCc2c(sc(NC(=O)Cc3ccc(F)cc3)c2C(N)=O)C1	-3	7%	-51*	-2	20%	0%
CC1(C)CC(=O)C=C(c2cccc(O)c2)C1=O	5	0%	-15	9	-3%	1%
Cc1cc(NC(=O)C(C)SCC(=O)OC(C)C(=O)Nc2ccc(F)cc2Cl)no1 (configuration not stated)	2	-1%	5	4	-4%	1%
COc1cc(NC(=O)Cn2cnc3c(SC)nc(N)nc32)cc(OC)c1OC	-18	-18%	0	9	-25%	-22%
COc1ccc(OC)c(C2CC(=O)NC(SC)=C2C#N)c1 (configuration not stated)	0	1%	47	-1	-18%	0%
CCN1C(=O)[C@@H]2[C@H](C1=O)[C@@H]1C(=O)Nc3ccccc3C(=O)N1[C@@H]2c1ccc(OC)cc1	35*	-24%	-7	10	6%	-3%
CCOc1ccc(S(=O)(=O)/N=C(/Nc2ccc(C(C)=O)cc2)c2ccccc2)cc1	-8	13µM*	-13	-12	23µM*	nt
COc1ccc(/C=N/NC(=O)CSCC(=O)Nc2ccccc2)cc1OC	-4	-6%	-15	-18	-4%	-10%
CNC(=S)N/N=C(\C)c1ccc(Cl)s1	3	4.6µM*	4	3	2.9µM*	-5%
COc1cccc(C(=O)C2CCCN(Cc3cn(C)nc3-c3ccccc3)C2)c1 (configuration not stated)	-7	?	-11	-11	23µM*	nt
CCCCCNC(=O)CCn1c(=O)[nH]c2ccccc2c1=O	-21	?	nt	nt	?	?
N/C(=N\OC(=O)COc1ccccc1Cl)c1ccccn1	-4	1%	-8	-14	7%	14µM*
O=C(CN1CCN(C/C=C/c2ccccc2)CC1)Nc1cc([N+](=O)[O-])ccc1Cl	13	26µM*	-29	6	?	1%
O=C(O)c1cccc(Nc2nc(-c3cccnc3)nc3ccccc23)c1	2	?	7	28	?	-3%
Cc1cccc(NC(=O)Cn2c(/C=C/c3ccccc3)nc3ccccc32)c1	3	-4%	5	-12	?	32µM*
Cc1[nH]nc2c1C(c1cccc(O)c1)C1=C(CC(C)(C)CC1=O)N2 (configuration not stated)	0	-8%	-10	44	5%	28µM*
Cc1ccsc1C1CC(=O)Nc2ccccc2S1 (configuration not stated)	-6	?	30	22	?	nt
NC(=O)C1CCN(C(=O)CCNS(=O)(=O)c2ccccc2F)CC1	3	23%	-9	-2	6%	-2%
O=C(Nc1nc2ccccc2[nH]1)c1ccc([N+](=O)[O-])cc1	1	0%	9	-9	-1%	nt
COc1ccc(OC)c(NC(=O)CCc2c(C)nn(-c3ccc(N4CCCC4)nn3)c2C)c1	8	15µM*	nt	nt	21µM*	1%
COc1ccccc1CNC(=O)CC1N=C2c3ccccc3N=C(SCC(=O)Nc3ccc(F)cc3)N2C1=O (configuration not stated)	-29	?	nt	nt	26µM*	-21%
SMILES	D3 ag	DT40 TDP1 no CPT	DRD3 antagonist	IL1B secr inh	TDP1 cell CPT	ClpP mod
CN(CC(=O)Nc1ccc(Cl)c(Cl)c1)C(=O)CNC(=O)C1CCCCC1	0	-10%	0	26	-20%	0%
Nc1nc(-c2ccccc2)cn1N	-11	?	6	31	?	-1%
CCN(CC)c1ccc(C2C(C(=O)OC)=C(C)NC(C)=C2C(=O)OC)cc1	-2	-27%	-51*	-8	?	?
CCCCn1cc(SCC(=O)O)c2ccccc21	1	0%	-20	9	-20%	-24%
CCN(CC)CCN(Cc1cc2cc3c(cc2[nH]c1=O)OCCO3)C(=S)NCC(C)C	-2	?	-2	-62*	?	-4%
C#CCN1C=CC(=O)[C@@H](OC(=O)NCCC)[C@H]1c1ccccc1Br	5	-11%	25	-15	-27%	-1%
COc1cc(C(c2nnnn2C2CCCC2)N2CCc3ccccc3C2)ccc1O (configuration not stated)	-12	12µM*	-10	-6	?	-5%
Nc1nc(-c2ccccc2)[nH]c(=O)c1N=O	-1	?	15	23	-16%	1%
Cc1cc(CC(=O)O)c(C)n1-c1ccc(Cl)cc1	-5	?	nt	nt	-15%	nt
CC(C)CC(NC(=O)OC(C)(C)C)c1cn([C@@H](CCCCNC(=O)OC(C)(C)C)C(=O)N2CCN(C(=O)OC(C)(C)C)CC2)nn1 (some centres not stated)	7	3.7µM*	18	-28	5.8µM*	1%
CN(Cc1ccccc1)Cc1cc(=O)oc2ccccc12	-6	?	0	0	?	-8%
Cc1ccc(S(=O)(=O)Nc2cccc(-c3ccc(N4CCCCC4)nn3)c2)s1	1	?	nt	nt	?	-4%
COC(=O)C1=C(C)NC(=O)NC1c1cn(-c2ccccc2)nc1-c1ccc(OC)c(Br)c1 (configuration not stated)	1	?	nt	nt	-25%	-6%
O=C(Nc1ccc(OC(F)(F)F)cc1)N1CCN(c2ccnc3cc(Cl)ccc23)CC1	6	5.2µM*	-16	?	4.6µM*	?
Cc1ccc(NC(=O)C2c3ccccc3-c3ccccc32)cc1	3	?	4	-2	6.5µM*	?
CCc1ccccc1NC(=O)CN1CCN(CC(=O)Nc2ccc(-c3ccccc3)cc2)CC1	-9	16µM*	-23	-3	?	nt
Cc1cc(C)cc(NS(=O)(=O)c2ccc(N3CCCCS3(=O)=O)cc2)c1	5	15µM*	nt	nt	12µM*	-2%

Screens: PubChem BioAssay, National Center for Advancing Translational Sciences (NCATS)
